Reference: PubChem BioAssay AID1259422 (The Scripps Research Institute Molecular Screening Center, 2018)
Several values for one entry are separate records, joined by “and”; a condition that tells them apart may be missing. Identical values can stand only once. The campaign covered roughly 640,000 compounds. About 9,300 (1.5%) were called active. Rule as the data show it: active = inhibition above about 32%; inactive = the rest. Only a selection was taken, and actives are over-represented in it overall.

Assay: TEAD-YAP interaction inhibition, primary screen, TEAD-YAP interaction inhibitor project, luminescence, HEK-TIYL cells (AID 1259422);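 also: 0% = median of test compound wells and 100% = reference inhibitor wells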
Details: TEAD-Gal4/YAP UAS-luciferase luminescence, at 9.12 µM, active compounds read high
For `CC(C)NC(=O)Cn1nc2n(CC(=O)NC3CCCCC3C)c3ccccc3n2c1=O` (stereo unspecified), the inhibition was 1.58% (inactive). In the case of `N/C(=N/OC(=O)c1ccccc1I)c1nonc1N`, the inhibition is reported as -2.53% (inactive). For `O=C(NCc1ccncc1)C(=O)NCC1OCCCN1S(=O)(=O)c1cccs1` (stereo unspecified), the inhibition was 0.25% (inactive). In the case of `c1ccc(CN2CCC(Nc3nc(-c4ccccc4)nc4c3ncn4C3CCCCC3)CC2)cc1`, the inhibition is reported as 6.01% (inactive). With `CCCCNc1cc(-c2cccc(OC)c2)ncn1` the inhibition was 64.6% (active). With `COc1ccc(C2CC(C(F)(F)F)n3ncc(C(=O)N4CCN(c5cccc(Cl)c5)CC4)c3N2)cc1OC` (stereo unspecified) the inhibition was -6.74% (inactive). For `Cc1c(Cl)cccc1NC(=O)NNC(=O)C(N)=O`, the inhibition was 17% (inactive). For `c1coc(CNc2ncnc3ccccc23)c1`, the inhibition was 36.3% (active). With `O=C(O)c1cccc(-c2cnc3ccc(NCc4ccc(F)cc4)nn23)c1` the inhibition was -7.03% (inactive). With `COc1cc(Nc2nccn3c(-c4cccc(NC(C)=O)c4)cnc23)cc(OC)c1OC` the inhibition was 51.5% (active). For `CCOc1ccccc1OCC(=O)OCc1ccccc1`, the inhibition was 2.74% (inactive). With `COc1ccc(CCNC(=O)CCS(=O)(=O)c2cccc3cccnc23)cc1OC` the inhibition was 10.6% (inactive). In the case of `COc1ccc(C[C@@H]2NC(=O)[C@@H]3C[C@H](NCc4cnn(-c5ccccc5F)c4)CN3C2=O)cc1`, the inhibition is reported as 10.7% (inactive). For `CC(=O)c1cccc(NC(=O)c2ncoc2-c2ccc(Cl)cc2)c1`, the inhibition was 2.52% (inactive). In the case of `CCc1nnc2sc(-c3ccc(NC(=O)COc4ccccc4[N+](=O)[O-])cc3)nn12`, the inhibition is reported as 1.75% (inactive). With `c1ccc(-n2cnc3c(NCCN4CCOCC4)nc(Nc4ccc(-n5ccnc5)cc4)nc32)cc1` the inhibition was 61.3% (active). For `COc1ccc(-c2nc(C)cc(NCc3ccccc3)n2)cc1`, the inhibition was -42.8% (inactive). In the case of `CCN(CC)c1ccc2cc(-c3csc(-c4nc(-c5cc6ccc(N(CC)CC)cc6oc5=O)cs4)n3)c(=O)oc2c1`, the inhibition is reported as 4.64% (inactive). With `c1ccc(Cn2cc(-c3cnn4c(NCCCN5CCOCC5)ccnc34)cn2)cc1` the inhibition was -1.52% (inactive). With `CC1(C)CC(=O)C(N=Nc2cc(C(N)=O)c(Cl)cc2Cl)=C(O)C1` the inhibition was -1.09% (inactive). In the case of `CCOCCCn1c(SCc2cc(=O)n3ccccc3n2)nc2ccccc2c1=O`, the inhibition is reported as 0.02% (inactive). In the case of `NC(=O)c1ccc(N=Cc2cccc(O)c2O)cc1`, the inhibition is reported as -12.1% (inactive). In the case of `Cc1[nH]c2ccccc2c1/C=N/NC(=O)/C(=C/c1ccccc1O)NC(=O)c1ccccc1`, the inhibition is reported as 83% (active). In the case of `CCCCCCCc1ccc(C(=O)Oc2ccc(Br)cc2)cc1`, the inhibition is reported as 8.27% (inactive). In the case of `C/C(=N\NC(=O)c1nnn(-c2nonc2N)c1C)c1ccc(Cl)c(Cl)c1`, the inhibition is reported as -6.68% (inactive). With `Cc1ccc2nc(-c3ccc(NC(=O)CCl)cc3)sc2c1` the inhibition was 32% (active). For `CC(C)c1ccc(CN[C@H]2C[C@H]3C(=O)N[C@H]([C@H](C)O)C(=O)N3C2)cc1`, the inhibition was 1.15% (inactive). In the case of `COCCNC(=O)c1ccc2c(c1)N=C(C)c1cc(Br)ccc1S2`, the inhibition is reported as 52.5% (active). With `O=C1OC(c2ccccc2Cl)=N/C1=C\c1ccco1` the inhibition was 4.9% (inactive). In the case of `COc1ccc(-c2cccc(C(=O)Nc3ccc(Oc4ccccc4)cc3)n2)cn1`, the inhibition is reported as -3.01% (inactive). With `COc1ccc2nc(NC(=O)CN3C(=S)NC(C)(C)CC3C)sc2c1` (stereo unspecified) the inhibition was 3.44% (inactive). With `COCCNc1c(C(C)Cc2ccc3c(c2)OCO3)nc2cnccn12` (stereo unspecified) the inhibition was -1.93% (inactive). For `CCC(=O)Nc1ccc(C2=NNC(=NC)SC2)cc1`, the inhibition was -4.44% (inactive). In the case of `Cc1cc2c(cc1C)NC(CC(=O)Nc1cccc([N+](=O)[O-])c1)C(=O)N2` (stereo unspecified), the inhibition is reported as -4.87% (inactive). In the case of `CC1CN(c2nc3c(c(=O)[nH]2)CCN(c2cnccn2)C3)CC(C)O1` (stereo unspecified), the inhibition is reported as 9.31% (inactive). In the case of `O=c1oc2ccccc2cc1-c1cn(-c2ccccc2)c(=S)[nH]1`, the inhibition is reported as 72.7% (active). With `O=[N+]([O-])/C=C/c1ccc2c(ccn2Cc2ccccc2)c1` the inhibition was 33.9% (active). In the case of `CSc1cccc(Nc2nc3ccccc3n3cnnc23)c1`, the inhibition is reported as -29.4% (inactive). For `O=C(NN1CC(C(=O)OCc2ccc([N+](=O)[O-])cc2)CC1=O)c1ccccc1` (stereo unspecified), the inhibition was 5.91% (inactive). With `CCCS(=O)(=O)N1CCCc2ccc(NC(=O)CC(C)C)cc21` the inhibition was 3.52% (inactive). With `Nc1c(C(=O)OCC(=O)NCc2ccc3c(c2)OCO3)[nH]c(=O)[nH]c1=O` the inhibition was -6.24% (inactive). With `CS(=O)(=O)c1cccc(S(=O)(=O)N2CCCc3ccccc32)c1` the inhibition was 3.88% (inactive). With `CCOC(=O)c1c(NC(=O)c2cccc(C)c2)sc2c1CCC2` the inhibition was 1.21% (inactive). With `COc1ccc(N2CC(CNC(=O)c3cccs3)CC2=O)cc1` (stereo unspecified) the inhibition was 6.17% (inactive). For `CC(=O)Nc1nc(C)c(-c2csc(Nc3ccc(C)cc3)n2)s1`, the inhibition was 1.48% (inactive). With `CC1CN(C(=S)c2ccc(Br)cc2)CC(C)O1` (stereo unspecified) the inhibition was 6.13% (inactive). In the case of `CCc1ccc2c(c1)NC(=O)C2(CC)c1ccc2c(c1)OCO2` (stereo unspecified), the inhibition is reported as -7.41% (inactive). For `Oc1ccc(/C=N/Nc2ccccc2Cl)c(O)c1O`, the inhibition was -1.62% (inactive). With `O=[N+]([O-])c1ccc(S(=O)(=O)NCCSCc2ccco2)cc1` the inhibition was 6.05% (inactive). For `Cc1cccc(C)c1-n1c(N)c(C(=O)Nc2cccc(Cl)c2)sc1=S`, the inhibition was -13.7% (inactive). With `CC(=O)c1ccc(NC(=O)/C=C/c2cccc([N+](=O)[O-])c2)cc1` the inhibition was -22.5% (inactive). For `COC(=O)c1ccc(/C=C2/SC(N)=NC2=O)cc1`, the inhibition was 16% (inactive). With `CC1CC1c1ccc(/C=C(\C#N)C(=O)Nc2cccc([N+](=O)[O-])c2)o1` (stereo unspecified) the inhibition was -64.5% (inactive). In the case of `O=C(Nc1ccc2ccccc2c1)c1ccc2c(c1)C(=O)N(N1C(=O)c3ccccc3C1=O)C2=O`, the inhibition is reported as 2.19% (inactive). For `CCOC(=O)c1c(NC(=S)NC(=O)c2ccccc2)sc2c1CC(C)(CC)OC2` (stereo unspecified), the inhibition was 8.08% (inactive). In the case of `CCc1ccccc1-n1c(SCC(=O)Nc2nc(C)cs2)nnc1-c1cccnc1`, the inhibition is reported as 56.8% (active). In the case of `Cc1ccc(-c2c(Nc3cccc(F)c3)c(=O)c2=O)cc1C`, the inhibition is reported as 53.5% (active). In the case of `CC(=O)N1CCN(c2nc(Nc3ccccc3C(=O)c3ccccc3)nc(OC(C(F)(F)F)C(F)(F)F)n2)CC1`, the inhibition is reported as 10.2% (inactive). For `Cc1cccc2nc(CNC(=O)CCCn3nnnc3CN3CCC(C)CC3)cn12`, the inhibition was 3.48% (inactive). For `CN1CCN(c2ncnc3c2cnn3-c2ccc(Cl)c(Cl)c2)CC1`, the inhibition was 32.8% (active). In the case of `COc1ccc(C(=O)Nc2cc(C)nn2-c2nc3ccccc3[nH]2)cc1[N+](=O)[O-]`, the inhibition is reported as 10.1% (inactive). For `Cc1ccc(CC(=O)Nc2ccc(Cl)c([N+](=O)[O-])c2)cc1`, the inhibition was -2.28% (inactive). With `CCS(=O)(=O)c1ncc(Cl)c(C(=O)Nc2ccc(OC(F)F)cc2)n1` the inhibition was -5.89% (inactive). With `O=C(Nc1cccc(NC(=O)c2cccc(Cl)c2Cl)c1)c1ccco1` the inhibition was -0.83% (inactive). With `CCc1ccccc1N(CC(=O)Nc1cc(Cl)ccc1C)S(C)(=O)=O` the inhibition was 1.56% (inactive). With `COc1ccc(/C(C)=N/Nc2nc3ccccc3[nH]2)cc1` the inhibition was -5.09% (inactive). For `COc1cccc(C(=O)/C=C\Nc2ccc(S(=O)(=O)Nc3nc(C)cc(C)n3)cc2)c1`, the inhibition was -30.1% (inactive) and -6.6% (inactive). In the case of `CC1CCc2c(sc(NC(=O)c3ccccc3F)c2C(=O)N2CCOCC2)C1` (stereo unspecified), the inhibition is reported as -2.16% (inactive). For `CCOc1ccc(NS(=O)(=O)c2ccc(Cl)cc2)cc1`, the inhibition was 3.58% (inactive). In the case of `Cc1ccc(F)cc1NC(=O)Cc1nn(C)c(=O)c2ccccc12`, the inhibition is reported as 29.9% (inactive). With `O=c1c(C=Nc2ccc(Cl)cc2)c(Nc2ccccc2)nc2ccccn12` the inhibition was -17.1% (inactive). In the case of `CCN(CC)c1ccc2cc(-c3nc4ccccc4[nH]3)c(=N)oc2c1`, the inhibition is reported as 76.8% (active). For `c1ccc2nc(-c3nc4ccccc4s3)ccc2c1`, the inhibition was 50.1% (active). For `O=C(Nc1cccc(Br)c1)c1ccccc1[N+](=O)[O-]`, the inhibition was -3.71% (inactive). For `Nc1c(C(=O)c2ccc(Cl)cc2)sc2nc3c(cc12)CCCCCC3`, the inhibition was -9.12% (inactive). In the case of `N=C1c2ccccc2CN1NC(=O)c1ccccc1-n1cccc1`, the inhibition is reported as 11.5% (inactive). In the case of `C=CCn1c(=S)[nH]c2sc(-c3ccccc3)cc2c1=O`, the inhibition is reported as -58.7% (inactive). With `Cc1ccc(CNS(=O)(=O)c2ccc(F)c(C(=O)Nc3cccc(Cl)c3)c2)cc1` the inhibition was -4.88% (inactive). For `O=C(Nc1ccc2c(c1)CN(C1CCOCC1)CC2)c1ccc(C(F)(F)F)cc1`, the inhibition was 17.5% (inactive). In the case of `COc1ccccc1Cn1c(SCC(=O)Nc2ccc(N(C)C)cc2)nc2ccccc2c1=O`, the inhibition is reported as -7.65% (inactive). With `COc1ccc(C2=NOC(C(=O)NCc3ccco3)C2)cc1OC` (stereo unspecified) the inhibition was 46.8% (active). With `CC(C)=CC(=O)Nc1ccc2c(c1)OCCO2` the inhibition was 12.2% (inactive). In the case of `COc1ccc(CC2(CCC(=O)NCc3nc(C)cs3)CCC(=O)N2)c2ccccc12` (stereo unspecified), the inhibition is reported as -13.4% (inactive). For `COc1ccc(Cl)cc1NC(=O)C(=O)Nc1ccc2nc3n(c(=O)c2c1)CCCCC3`, the inhibition was 0.92% (inactive). For `Nc1nc(N)c2ncn(C3OC(CO)C(O)C3O)c2n1` (stereo unspecified), the inhibition was -3.32% (inactive). With `COc1cccc(/C=N/NC(=O)c2cc(O)cc(O)c2)c1O` the inhibition was 20.7% (inactive). With `Cc1cc2c(N(C)C3CCCCC3)ncnc2s1` the inhibition was -14.3% (inactive). In the case of `OCCC1CCCCN1c1ccnc2c(-c3ccc(F)c(Cl)c3)cnn12` (stereo unspecified), the inhibition is reported as 41.4% (active). In the case of `O=C(NCc1cccc(C(F)(F)F)c1)c1csc(Nc2nccc3ccccc23)n1`, the inhibition is reported as -0.98% (inactive). For `CCc1nc(SCC(=O)Nc2nc(C)c(C)s2)c2ccccc2n1`, the inhibition was 5.48% (inactive). For `O=C(NCc1ccon1)c1cccc(OC2CCN(C(=O)C3CC3)CC2)c1`, the inhibition was -8.88% (inactive).
